Here are results for 40 compounds from PubChem BioAssay (NCATS).

Records with an inconclusive call do not appear. A call without a number means that no potency is given here. A number with no mark means an inactive call. Active and inactive are the calls of the source. The call rests on the fitted dose curve; in most records, active means well fitted cell-killing curve with a large enough effect; inconclusive means small, poorly fitted or top-dose-only effect; inactive means no such curve, though single readings can be large or run the other way. Numbered stars: 1 amine (or outer) side, 2 acyl side, 3 side chain; on linkers, the order of the positions; unused ones are H or OH. Bridge positions count the residues as written; N and C are the ends. Square brackets hold non-standard residues; d marks the D form. Peptide text beside a SMILES is read from it. I, II: the chains in the order shown. Actinocin(9to1) = Cc1c2oc3c(C)ccc(C(=O)[*:1])c3nc-2c(C(=O)[*:2])c(N)c1=O; NMeV = CN[C@H](C(=O)O)C(C)C; Sar = CNCC(=O)O
Potency means the concentration at half of the fitted maximal effect.

The assay in a line: qHTS of pediatric cancer cell lines to identify multiple opportunities for drug repurposing: Primary screen for A673 cells (AID 1347092). Further: nearly all actives have a fitted effect of over 45% in size. Conditions: A673 Ewing sarcoma viability, CellTiter-Glo ATP luminescence, 48 h; series mostly up to 46 µM. From the text:
Drug repurposing or repositioning has been offered as a strategy for drug development in oncology programs. This approach has special potential for childhood cancers and other rare or orphan diseases, where the expected return on new drug development has been a disincentive to pharmaceuticals. […] In this project we exploit the poly-pharmacology of drugs to discover new indications via phenotypic screening of a panel of 19 well-characterized cell lines derived from solid tumors seen in children and adolescents. The goal is to identify approved drugs with previously unrecognized anticancer properties that has the potential to reveal new mechanisms and biological processes involved in carcinogenesis or drug resistance. We employed a titration-based paradigm (quantitative high-throughput screening or qHTS), where all compounds were tested at multiple concentrations for their effect on cell viability. Concentration-response curves (CRCs) were derived directly from the primary screen, and both potency and efficacy values were used to identify compounds with robust bioactivity profiles. We screened the NIH Chemical Genomics Center (NCGC) Pharmaceutical Collection (NPC) and Mechanism Interrogation Plate (MIPE) small molecule collections of approved and investigational compounds against these cell lines; and measured metabolically active cells after 48 hours of compound treatment as a proxy for cell viability. […] Assay Submitter: Nathalia J. Martinez, National Center for Advancing Translational Sciences, National Institutes of Health, Rockville, MD, USA; email: natalia.martinez@nih.gov. Shen, M et al. Quantitative high-throughput phenotypic screening of pediatric cancer cell lines identifies multiple opportunities for drug repurposing. Oncotarget 2017 Dec 19;9(4):4758-4772. PMID 29435139.
The cells were obtained from University of North Carolina (UNC), Pediatric Preclinical Testing Program (PPT), and Coriell Institute (CI). qHTS cell viability assay: Cells were assayed in growth media at a density of 500-1,000 cells/well. Five microliters of cells were dispensed into 1,536-well, white, solid-bottom, TC-treated plates (Greiner Bio One) using a multidrop dispenser and incubated at 37 degrees C, 5% CO2, under a humidified atmosphere for 5 hours. Twenty-three nanoliters of compounds and controls (neutral control DMSO or positive control bortezomib at final concentration of 2.3 uM) were subsequently transferred by Kalypsys pintool. For primary screens, the MIPE collection was tested at 11-point dilutions (final concentrations range from 0.78 nM to 46 µM) and the NPC collection at 8-point dilutions (final concentrations range from 0.59 nM to 46 µM). Compounds tested in follow-up screens were assayed at 11-point dilutions. Cells were incubated for 48 hours, followed by addition of 3 uL of CellTiter-Glo (Promega). After a 15min incubation at room temperature, samples were analyzed for luminescence intensity using a ViewLux High-throughput CCD imager equipped with clear filters.
(In general: In qHTS, concentration-response curves come from the screen itself.)
On to `O=C1OC2(c3ccc(O)cc3Oc3cc(O)ccc32)c2ccccc21`, for which the Potency result is “inactive”.

Turning to `CCN1CCC[C@H]1CNC(=O)c1c(OC)ccc(Br)c1OC`, the Potency result was “inactive”.

Turning to `Cc1ncc(CSSCc2cnc(C)c(O)c2CO)c(CO)c1O`, the Potency entry is “inactive”.

On to `COc1cccc2c1C(=O)c1c(O)c3c(c(O)c1C2=O)C[C@@](O)(C(=O)CO)C[C@@H]3O[C@H]1C[C@H](N)[C@H](O)[C@H](C)O1`, for which the Potency is 1.06 µM (active).

Turning to `CCCCCCCCCCCCCCCCCC(=O)OCC(O)CO` (stereo not given), the Potency entry is “inactive”.

Take `O=C(OCC(O)CO)c1ccccc1Nc1ccnc2cc(Cl)ccc12` (stereo not given): the Potency result is “inactive”.

In the case of `O=S1(=O)c2cccc3cccc(c23)N1CCCN1CCN(c2ccc(F)cc2)CC1`, the Potency result was “inactive”.

For `C[C@H](CCC(=O)O)[C@H]1CC[C@H]2[C@@H]3C(=O)C[C@@H]4CC(=O)CC[C@]4(C)[C@H]3CC(=O)[C@]12C`, the Potency entry was “inactive”.

Regarding `CCOc1ccc2nc3cc(N)ccc3c(N)c2c1`, the Potency is 26.6 µM (active).

In the case of `Nc1ccc(/C=C/c2ccc(N)cc2S(=O)(=O)O)c(S(=O)(=O)O)c1`, the activity change, negative = cytotoxic is 1.22% [at 0.597 µM].

For `CCn1cc(C(=O)O)c(=O)c2cnc(N3CCCC3)nc21`, the activity change, negative = cytotoxic was -17.7% [at 9.22 µM].

Turning to `Cc1cc(=O)n(-c2ccccc2)n1C`, the Potency result was “inactive”.

In the case of `O=C(COc1ccc(Cl)cc1)N1CCN(Cc2ccc3c(c2)OCO3)CC1`, the Potency result was “inactive”.

Turning to `CN(C)C(=S)SC(=S)N(C)C`, the Potency is 0.668 µM (active).

For the compound `Cc1c2oc3c(C)ccc(C(=O)N[C@@H]4C(=O)N[C@H](C(C)C)C(=O)N5CCC[C@H]5C(=O)N(C)CC(=O)N(C)[C@@H](C(C)C)C(=O)O[C@@H]4C)c3nc-2c(C(=O)N[C@@H]2C(=O)N[C@H](C(C)C)C(=O)N3CCC[C@H]3C(=O)N(C)CC(=O)N(C)[C@@H](C(C)C)C(=O)O[C@@H]2C)c(N)c1=O` (I: T[dV]P[Sar][NMeV] / II: T[dV]P[Sar][NMeV]; ester I:1-I:C, II:1-II:C; linker I:N-II:N via Actinocin(9to1)), the Potency was 0.0042 µM (active).

On to `CCN1CCCC1=O`, for which the Potency result is “inactive”.

As for `COc1cc(C(=S)N2CCOCC2)cc(OC)c1OC`, the Potency result is “inactive”.

Consider `C/C=C/c1ccc(OC)cc1`, for which the Potency result was “inactive”.

As to `CCOC(=O)[C@H](CCc1ccccc1)N[C@@H](C)C(=O)N1Cc2ccccc2C[C@H]1C(=O)O`, the Potency entry was “inactive”.

In the case of `NCCc1ccn[nH]1`, the Potency result is “inactive”.

On to `CC(O)C(=O)O` (stereo not given), for which the Potency entry was “inactive”.

`CCCC(=O)O[C@]1(C(=O)CO)CC[C@H]2[C@@H]3CCC4=CC(=O)CC[C@]4(C)[C@H]3[C@@H](O)C[C@@]21C`: the Potency result is “inactive”.

With `CN1CCC[C@@H]1c1cccnc1`, the Potency result is “inactive”.

With `NC[C@H]1O[C@H](O[C@H]2[C@H](O)[C@@H](O[C@H]3O[C@H](CO)[C@@H](O)[C@H](N)[C@H]3O)[C@H](N)C[C@@H]2N)[C@H](N)[C@@H](O)[C@@H]1O`, the Potency entry is “inactive”.

`CN(C(=O)CN(CCO)CC(=O)N(C)C(C)(C)Cc1ccccc1)C(C)(C)Cc1ccccc1`: the Potency result was “inactive”.

Regarding `CC1(C)O[C@@H]2[C@@H](CO[C@@]3(COS(N)(=O)=O)OC(C)(C)O[C@@H]23)O1`, the Potency result was “inactive”.

Take `O=c1c(-c2ccccc2)c1-c1ccccc1`: the Potency was 8.41 µM (active).

Turning to `CC(Cc1ccccc1)(NC(=O)CN)c1ccccc1` (stereo not given), the Potency entry was “inactive”.

Turning to `Cc1cccn2c(=O)c(-c3nnn[nH]3)cnc12`, the Potency entry is “inactive”.

`CC1(C)OC[C@@H](COC(=O)CCc2ccc(OC[C@@H](O)CNCCNC(=O)N3CCOCC3)cc2)O1`: the Potency result was “inactive”.

For `CCCN1CCCC[C@H]1C(=O)Nc1c(C)cccc1C`, the Potency result was “inactive”.

Turning to `COc1cc2c(cc1OC)C(C(C(=O)N(CCc1ccc(OC)c(OC)c1OC)CCc1ccc(OC)c(OC)c1OC)c1ccccc1)=NCC2` (stereo not given), the Potency result was “inactive”.

Turning to `CCOC(=O)OC(C)OC1=C(C(=O)Nc2ccccn2)N(C)S(=O)(=O)c2ccccc21` (stereo not given), the Potency result is “inactive”.

Consider `Cc1c(C(N)=O)cc([N+](=O)[O-])cc1[N+](=O)[O-]`, for which the Potency entry was “inactive”.

For the compound `CCN(CCCc1ccccc1)CCCc1ccccc1`, the Potency result was “inactive”.

For `CCCCCCCCCCOCC(O)CN` (stereo not given), the Potency is 21.1 µM (active).

As for `CC(=O)OCC(=O)[C@@]12OC(C)(C)O[C@@H]1C[C@H]1[C@@H]3C[C@H](F)C4=CC(=O)C=C[C@]4(C)[C@@]3(F)[C@@H](O)C[C@@]12C`, the Potency result is “inactive”.

Take `CC(C)n1nc(-c2cc3cc(O)ccc3[nH]2)c2c(N)ncnc21`: the Potency was 10.6 µM (active).

Consider `CC1=C(C(=O)OC(C)C)C(c2cccc([N+](=O)[O-])c2)C(C(=O)OC2CN(C(c3ccccc3)c3ccccc3)C2)=C(N)N1` (stereo not given), for which the Potency was 13.3 µM (active).

Regarding `OC[C@H]1O[C@@H](n2cnc3c(=S)nc[nH]c32)[C@H](O)[C@@H]1O`, the Potency is 0.266 µM (active).
